# Source: PubChem
# A selection: hits, their analogues and other compounds. The true share with any hit is near 7.3%.
# FLuc inh: inhibitors of firefly (Photinus pyralis) luciferase. P08659. purified P. pyralis luciferase, luminescence, biochemical. Potency, µM (top dose mostly 115 µM), most hits filed as inhibitors. hit rate 2.5% among 76,000. AID 1347043; note: potency is the fitted concentration of half-maximal effect; nearly all actives have a fitted effect of over 65% in size
# Target sequence (P08659 whole entry, looked up): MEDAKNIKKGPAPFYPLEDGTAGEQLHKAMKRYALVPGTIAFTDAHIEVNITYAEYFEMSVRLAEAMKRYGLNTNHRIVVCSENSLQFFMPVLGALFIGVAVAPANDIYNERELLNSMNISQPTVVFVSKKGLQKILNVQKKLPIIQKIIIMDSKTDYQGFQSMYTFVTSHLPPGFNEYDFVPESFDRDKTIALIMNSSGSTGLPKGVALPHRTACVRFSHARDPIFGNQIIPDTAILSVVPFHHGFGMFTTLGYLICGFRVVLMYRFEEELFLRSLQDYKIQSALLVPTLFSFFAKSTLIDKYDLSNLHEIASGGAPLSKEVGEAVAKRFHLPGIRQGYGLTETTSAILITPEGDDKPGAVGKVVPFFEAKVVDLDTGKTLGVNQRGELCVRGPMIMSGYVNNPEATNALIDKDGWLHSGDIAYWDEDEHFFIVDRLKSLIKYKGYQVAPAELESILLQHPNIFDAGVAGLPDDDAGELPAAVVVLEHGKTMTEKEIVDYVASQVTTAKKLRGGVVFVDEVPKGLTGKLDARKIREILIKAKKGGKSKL
#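 FLuc 10nM, D-luciferin 10uM, ATP 10uM, Mg acetate 10mM, Tris acetate pH 7.5, Tween/BSA; cpd qHTS; enzyme added last; CCD luminescence.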
# IP6K1 inhibitor: IP6K1 kinase inhibition | IP6K1 kinase, ADP-Glo luminescence, 2 h; stronger effect = lower value | activity change, % (series mostly up to about 58 µM) | hit rate 0.81% among 140,000 | AID 1645851; in the data active = activity change below about -25%
#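 ADP-Glo luminescence measures ADP made by human IP6K1 during a 2 h RT reaction with ATP/IP6 (mix at 1.3 mM/130 uM); top library doses 57.5 and 19.1 uM final.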
# SNCA expr inhib: SNCA gene expression inhibition | HEK-293 SNCA-luciferase knock-in, luminescence, 24 h | Potency, µM (series often up to 57.2 µM), without a hit: top-dose activity change, negative = inhibition, actives largely listed as inhibitors | hit rate 0.17% among 140,000;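 note: potency is the fitted concentration of half-maximal effect; plate controls were DMSO cells for no effect and cell-free wells for full effect; nearly all actives have a fitted effect of over 45% in size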
# HEK293 tox: cytotoxic compounds in HEK 293 cells | HEK 293 viability, ATP luminescence (CellTiter-Glo), 48-72 h | Potency, µM (doses to about 115 µM), for the others: top-dose activity change, negative = cytotoxicity, hits mostly inhibitors | hit rate 6.6% among 94,000; note: potency is the fitted concentration of half-maximal effect; nearly all actives have a fitted effect of over 60% in size
#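 Cytotoxicity was scored by loss of ATP-coupled luminescence (CellTiter-Glo) in HEK 293 cells. Compound treatment ran 48 or 72 hr at 37 degree Celsius, 5% CO2, 95% humidity.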
# 3T3 cytotox: NIH 3T3 cell cytotoxicity; NIH 3T3 viability, CellTiter-Glo ATP luminescence, 48-72 h; Potency, µM (top dose mostly 96.7 µM), inactives show at the highest dose activity change, negative = cytotoxicity, usual class: inhibitors; hit rate 4.3% among 94,000; note: potency is the fitted concentration of half-maximal effect; nearly all actives have a fitted effect of over 55% in size
#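 Cells were seeded at 400 per well, treated with pin-transferred compound, and kept 48 or 72 hr at 37 °C before CellTiter-Glo addition and luminescence imaging of cellular ATP.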
# SNCA viab count: counter-screen for SNCA expression inhibitors: cell viability; HEK-293-SNCA-luc viability, GF-AFC fluorescence, 24 h; Potency, µM (top dose mostly 57.1 µM), for the others: at the highest dose activity change, negative = cytotoxicity, actives largely listed as cytotoxic; hit rate 0.12% among 150,000; AID 1671193;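 note: potency is the fitted concentration of half-maximal effect; 0% = DMSO-treated cells and -100% = medium-only wells without cells; nearly all actives have a fitted effect of over 30% in size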
#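 Cytotoxicity counterscreen: after 24 h compound treatment of genome-edited SNCA-luciferase HEK-293 cells, live-cell protease substrate GF-AFC read by fluorescence after 30 min; activity scaled between DMSO (0%) and medium-only (-100%), curves Hill-fitted.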
# * hit, by the source's call; i = inactive; ? = inconclusive; nt = not tested or not shown; ! = a repeat was not active; [ ] = remark or other dose. Unless noted, calls come from the whole dose curve; as a rule, active = well fitted curve in the direction sought with a large enough effect; inconclusive = small, poorly fitted or top-dose-only effect, or another doubt; inactive = no such curve, though single readings can be large; an effect the other way counts as inactive or inconclusive. Unless noted, % is set by controls: 0 for no effect and ±100 for the full control effect.
SMILES,FLuc inh,IP6K1 inhibitor,SNCA expr inhib,HEK293 tox,3T3 cytotox,SNCA viab count
Cc1ccc2c(c1)N1C(=O)OC[C@@H]1CCN(C(=O)c1ccc(C#N)cc1)C2,i,-10,28%[87.6 µM],2%[172 µM],2%[174 µM],-15%[87.6 µM]
COCCN1C(=O)c2ccccc2C(C(=O)Nc2nc(C)cs2)C12CCCC2 (configuration not stated),i,16,2%,-1%,-19%,-13%
CCC1=C(C(=O)OC)C(c2ccc(C)cc2C)N2C(CC(=O)Nc3ccc(OC)cc3)=CSC2=N1 (configuration not stated),i,-14,5%,45µM*,?,-20%
CN1CCC(NC(=O)c2nc3nc(-c4ccccc4)c(-c4cccc(O)c4)cc3n2C)CC1,i,6,?,35µM*,11µM*,?
CN(C)[C@H]1CCCCN(C(=O)c2cccc(-c3cccc(F)c3)c2)C1,i,-8,42%,?,?,0%
Fc1ccc(Nc2cc3c(cn2)CN(Cc2ccncc2)CCN3)cc1Cl,?,7,44%[87.6 µM],32µM*,20µM*,-5%[87.6 µM]
O=C(NCc1ccc(F)cc1)C1CCN(c2nccc(Nc3ccccc3Cl)n2)CC1,nt,6,-12%,?,?,5%
COc1ccccc1-c1ccc(CN2CCCCC2C(=O)N2CCN(Cc3ccccc3)CC2)cc1 (configuration not stated),nt,5,-1%,32µM*,?,-17%
COc1ccc(-c2nccn3cc(C(=O)NCc4nc5ccccc5n4C)nc23)cc1,i,16,-5%,28µM*,?,-26%
O=C(NCc1ccccc1Cl)c1ccc2nnc(C3CCCC3)n2c1,nt,-5,26%,?,35µM*,5%
CC(C)C[C@@H]1N[C@H](C(=O)N2CCOCC2)Cc2cn(Cc3ccccn3)c3cccc1c23,i,-4,-22%[87.6 µM],100µM*,?,2%[87.6 µM]
CN1CCCC(c2n[nH]c(=O)n2-c2ccc3c(c2)OCO3)C1 (configuration not stated),i,-7,4%,i,-1%,-2%
CNC(=O)CCn1ncc2cc(OCc3ccccc3-c3cccc(OC)c3F)ccc21,i,6,?,?,45µM*,-17%[87.6 µM]
O=C(Nc1ccccc1)c1ccc(-c2cccc3c2CCNC3)o1,i,0,79%,?,45µM*,-22%
O=C(NCc1ccco1)c1ccc2c(c1)CC(=O)N2Cc1cccc(F)c1,i,-13,27%,?,?,5%
CNC(=O)[C@@H]1CCCN1c1nccc(Nc2ccccc2Cl)n1,nt,-5,0%[87.6 µM],?,-22%[138 µM],-6%[12.5 µM]
CNC(=O)c1cc(C)nc2onc(C3CCCN3C(=O)c3cccc(Cl)c3)c12 (configuration not stated),nt,4,nt,?,-24%,nt
O=C(CCn1ccn2nc3c(c2c1=O)CCCC3)NCc1ccccc1Cl,i,10,-1%,?,-25%,2%
Cn1c(CN2CCOC[C@H]2c2ncc(-c3ccc(Cl)s3)[nH]2)nc2ccccc21,i,2,-16%[87.6 µM],?,89µM*,-16%[87.6 µM]
O=C(c1ccncc1)N1CCC(Oc2ccccc2-c2nc(-c3ccccc3)no2)C1 (configuration not stated),?,4,4%,40µM*,?,?
N#Cc1c(-n2ncnc2-c2ccccc2C(F)(F)F)sc2c1CCCCC2,nt,-9,?,nt,nt,-6%
COCc1nc(-c2ccc(OC3CN(C(=O)C(C)Oc4ccccc4)C3)cc2)no1 (configuration not stated),i,5,-9%,40µM*,?,-24%
Nc1nnnn1CC(=O)N[C@@H]1COCC[C@@H]1Oc1ccc(F)cc1,i,-3,-21%,i,-5%,2%
COc1cccc(-c2cccc(C(=O)N3CCCC3C(=O)NCc3ccc(Cl)cc3)c2)c1 (configuration not stated),nt,-3,?,?,?,?
Cc1nnc2ccc(N3CCCN(C(=O)c4ccc(F)cc4)CC3)nn12,nt,-2,nt,?,?,nt
SMILES,FLuc inh,IP6K1 inhibitor,SNCA expr inhib,HEK293 tox,3T3 cytotox,SNCA viab count
O=C1COc2ccc(-c3ccc(Cl)cc3)nc2CN1Cc1ccccc1,i,-6,-22%[87.6 µM],63µM*,?,-6%[87.6 µM]
Cc1nc2c(c(-c3ccc(Cl)cc3)n1)CCN(C(=O)c1ccc(F)cc1)CC2,i,-10,10%,-26%,?,3%
CN(C)CC1(O)CCCN(Cc2ccc(Oc3ccc(Cl)cc3)cc2)C1 (configuration not stated),i,11,?,?,22µM*,?
NC(=O)c1cccnc1N1CCC(n2cc(-c3ccccc3Cl)nn2)CC1,i,13,8%,79µM*,-24%,-15%
Cc1ccc(NC(=O)c2cc3n(n2)CC(c2ccc4c(c2)OCO4)OC3)cc1Cl (configuration not stated),i,-7,1%,?,?,4%
COc1ccccc1-c1ncc(CNc2ncncn2)s1,i,-3,25%,?,-30%,-15%
COc1ccccc1C(=O)N1CCN(c2nccc(Nc3ccccc3Cl)n2)CC1,nt,17,?,?,28µM*,-23%
Cc1oc2c(c1C(=O)N1CCSCC1)CN(Cc1cccc(F)c1)CC2,i,-3,3%,-18%,-21%,1%
O=C1CC(c2ccccc2)N(C(=O)CNC(=O)c2[nH]nc3c2COc2ccccc2-3)CCCCCN1 (configuration not stated),i,-9,21%,32µM*,?,-9%
c1ccc(Nc2cc3c(cn2)CN(Cc2ncc[nH]2)CCN3)cc1,18µM*,-18,120%[87.6 µM],?,?,-11%[87.6 µM]
Cc1cc(F)ccc1OC1CN(Cc2ccc(F)cc2)C1,i,0,-18%[87.6 µM],?,?,-2%[87.6 µM]
Cc1cnc(CC2CCN(C(=O)C(C)c3ccccc3)CC2)n1Cc1ccc(F)cc1 (configuration not stated),i,-2,-11%,35µM*,?,4%
CCn1cc(S(=O)(=O)N2CCC(c3noc(-c4ccncc4)n3)C2)cn1 (configuration not stated),i,-2,-3%,-10%,-25%,1%
CNC(=O)c1cc(C2CC2)nc2c1c(C1CCN(C(=O)Cc3ccccc3)CC1)nn2C,nt,-4,nt,89µM*,-21%,nt
CCN(Cc1ccccc1)C(=O)c1cc(-c2ccncc2)cn1Cc1ccc(C)cc1,?,-17,72%,?,?,-27%
COc1ccc(CCc2nc3nccc(-c4ccc5c(c4)OCCCO5)n3n2)cc1OC,?,3,-12%,45µM*,?,5%
CCc1ccc(CNC(=O)c2cc3n(n2)CC(c2ccc(Cl)cc2)OC3)cc1 (configuration not stated),i,18,-24%,?,40µM*,-4%
